The record followed here is PubChem BioAssay (Tox21).

Inconclusive results are not listed. The source holds several records for some structures; these can differ, active in one and inactive in another. The source made the active and inactive calls. Unless noted, the call rests on the fitted dose curve; in most records, active means well fitted curve in the direction sought with a large enough effect in the repeat runs; inconclusive means weak or mixed curves; inactive means no such curve, though single readings can be large; an effect the other way counts as inactive or inconclusive.

Test [1] deals with Progesterone receptor (Homo sapiens) (UniProt P06401). Briefly: qHTS assay to identify small molecule agonists of the progesterone receptor (PR) signaling pathway (AID 1346784; calls by dose curve; further: nearly all actives have a fitted effect of over 30% in size). The essentials: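 PR-UAS-bla HEK 293T cells (beta-lactamase reporter under UAS) in 2% charcoal-stripped FBS, dosed with 23 nL compound after 6 hr, incubated 16hr at 37C. LiveBLAzer B/G FRET substrate added, fluorescence read after 2 hours.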
Sequence of Progesterone receptor (Homo sapiens) (P06401 whole entry, looked up): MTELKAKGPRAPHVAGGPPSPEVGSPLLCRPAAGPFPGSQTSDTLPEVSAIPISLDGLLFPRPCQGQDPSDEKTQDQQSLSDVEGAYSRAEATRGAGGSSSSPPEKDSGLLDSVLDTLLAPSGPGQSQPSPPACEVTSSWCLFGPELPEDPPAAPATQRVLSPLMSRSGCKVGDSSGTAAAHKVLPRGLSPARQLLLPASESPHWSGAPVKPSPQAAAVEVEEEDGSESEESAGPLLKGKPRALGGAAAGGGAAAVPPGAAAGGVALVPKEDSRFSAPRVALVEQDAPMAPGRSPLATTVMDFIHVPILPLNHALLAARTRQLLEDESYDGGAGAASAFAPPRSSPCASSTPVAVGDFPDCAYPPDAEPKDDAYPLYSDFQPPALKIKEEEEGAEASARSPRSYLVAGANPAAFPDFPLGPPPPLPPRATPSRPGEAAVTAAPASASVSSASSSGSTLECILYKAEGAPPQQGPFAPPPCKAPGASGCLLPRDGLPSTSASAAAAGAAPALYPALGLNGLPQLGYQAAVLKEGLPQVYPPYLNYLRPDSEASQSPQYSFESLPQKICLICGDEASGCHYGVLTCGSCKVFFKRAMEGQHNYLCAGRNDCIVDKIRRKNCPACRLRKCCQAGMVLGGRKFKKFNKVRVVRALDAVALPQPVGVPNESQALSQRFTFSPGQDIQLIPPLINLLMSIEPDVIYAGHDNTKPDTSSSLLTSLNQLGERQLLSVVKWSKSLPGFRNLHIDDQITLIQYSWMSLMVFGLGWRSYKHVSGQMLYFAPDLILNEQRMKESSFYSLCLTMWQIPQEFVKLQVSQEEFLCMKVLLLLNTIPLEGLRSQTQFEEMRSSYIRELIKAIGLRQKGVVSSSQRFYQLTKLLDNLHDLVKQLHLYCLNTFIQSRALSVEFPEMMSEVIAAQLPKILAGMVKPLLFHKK
(qHTS replaces the single test concentration by a dilution series.)

Test [2] has the same target. Briefly: qHTS assay to identify small molecule antagonists of the progesterone receptor (PR) signaling pathway (AID 1346795; active means well fitted inhibition curve with a large enough effect in the signal ratio in the repeat runs, not every such curve was filed as active; the % refers to the signal ratio). A digest of the protocol:
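PR-UAS-bla HEK293T cells with beta-lactamase reporter under UAS control, in 2% charcoal-stripped FBS, treated with compounds plus 1 nM promegestone (R5020, final) for 16 hr at 37C. Read-out: FRET beta-lactamase substrate fluorescence after 2 hr at room temperature.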

Test [3] in a line: qHTS assay to identify small molecule antagonists of the progesterone receptor (PR) signaling pathway - cell viability counter screen (AID 1346798). Further: series mostly up to about 92 µM; nearly all actives have a fitted effect of over 50% in size. A digest of the protocol:
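PR-UAS-bla HEK293T cells, 3,000/well in 2% charcoal-stripped FBS medium, dosed with compounds plus R5020 agonist and incubated 16 h at 37C. Viability then measured in the same wells by CellTiter-Glo luminescence after 30 min at RT.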

A short description of test [4]: qHTS assay to identify small molecule agonists of the progesterone receptor (PR) signaling pathway - cell viability counter screen (AID 1346799; calls by dose curve; further: nearly all actives have a fitted effect of over 45% in size). A digest of the protocol: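 Counter screen in the PR-UAS-bla HEK293T wells (2% charcoal-stripped FBS, 16 h compound exposure at 37 C) after the bla read. CellTiter-Glo added, 30 min at room temperature, luminescence read as cell viability.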

Test [5] can be described thus: qHTS assay to identify small molecule antagonists of the TGF-beta/Smad signaling pathway - cell viability counter screen (AID 1346824). Further: nearly all actives have a fitted effect of over 50% in size. A digest of the protocol:
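Cytotoxicity counter-screen run in the same wells as the beta-lactamase Smad reporter read: CellTiter-Glo luminescence after 30 min at room temperature. HEK 293T SBE-bla cells had 5 hr compound exposure at 37 C with TGF-beta1 (0.25 ng/mL stock).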

Test [6] is described as follows: qHTS assay to identify small molecule agonists of the TGF-beta/Smad signaling pathway - cell viability counter screen (AID 1346829). Further: top concentration of the series differs between compounds; nearly all actives have a fitted effect of over 45% in size. The essentials: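 Same-well cytotoxicity: CellTiter-Glo added after the 2 hr room-temperature beta-lactamase substrate step, luminescence measured 30 min later; cells had 5 hr of compound at 37 C.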
Test [7] can be described thus: qHTS assay to identify small molecule agonists of the TGF-beta/Smad signaling pathway (AID 1346859; active means well fitted activation curve with a large enough effect in the signal ratio in the repeat runs, not every such curve was filed as active; the % refers to the signal ratio; further: series mostly up to about 77 µM). A digest of the protocol:
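SBE-bla HEK293T cells plated overnight, then compound exposure for 5 h at 37 C. Beta-lactamase reporter read with LiveBLAzer B/G FRET substrate after 2 h at room temperature, fluorescence at 405 nm excitation, 460/530 nm emission.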

The nature of test [8]: Human pregnane X receptor (PXR) small molecule agonists, qHTS cell viability counter screen (AID 1346977). Further: nearly all actives have a fitted effect of over 50% in size. A digest of the protocol:
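PXR-Luc HepG2 cells (2,000/well, 5% charcoal-stripped FBS) preincubated 5 hr, then exposed to compounds 24 hr at 37 C. Viability read in the same wells by CellTiter-Fluor fluorescence, reagent added at 23 hr, 1 hr incubation.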

Test [9] is described as follows: Caspase-3/7 induction in HepG2 cells by small molecules, qHTS assay (AID 1346978). Further: nearly all actives have a fitted effect of over 15% in size. A digest of the protocol:
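Caspase-3/7 induction was measured by Caspase-Glo 3/7 luminescence (30 min, room temperature) after a 17 hr compound exposure of wild-type HepG2 cells seeded at 2,000 per well and pre-incubated 5 hr.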

Test [10] is described as follows: Caspase-3/7 induction in CHO-K1 cells by small molecules, qHTS cell viability counter screen (AID 1346979). Further: nearly all actives have a fitted effect of over 35% in size. Further: potency means the concentration at half of the fitted maximal effect. A digest of the protocol: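 Wild-type CHO-K1 cells (1,500/well) treated with compound after 5 h plating; after 16 h at 37C, viability read as CellTiter-Fluor fluorescence following 1 h reagent incubation, in the same wells as the caspase read.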
Test [11] is described as follows: Caspase-3/7 induction in HepG2 cells by small molecules, qHTS cell viability counter screen (AID 1346981). Further: series mostly up to about 92 µM; nearly all actives have a fitted effect of over 30% in size. The essentials:
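HepG2, WT, 2,000 cells/well; 5 hr pre-incubation 37 C/5% CO2; compound pin-transferred from DMSO; 16 hr exposure; CellTiter-Fluor, 1 hr; fluorescence read.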

For test [12], the target named is Nuclear receptor subfamily 1 group I member 2 (Homo sapiens) (UniProt O75469). Briefly: Human pregnane X receptor (PXR) small molecule agonists, qHTS assay (AID 1346982). Further: nearly all actives have a fitted effect of over 35% in size. Further: potency means the concentration at half of the fitted maximal effect. The essentials: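 Luciferase signal from ONE-Glo (30 min, room temperature) measured activation of hPXR-driven CYP3A4 reporter expression in PXR-Luc HepG2 cells treated with compounds for 24 hr at 37 C.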
Sequence of Nuclear receptor subfamily 1 group I member 2 (Homo sapiens) (O75469 whole entry, looked up): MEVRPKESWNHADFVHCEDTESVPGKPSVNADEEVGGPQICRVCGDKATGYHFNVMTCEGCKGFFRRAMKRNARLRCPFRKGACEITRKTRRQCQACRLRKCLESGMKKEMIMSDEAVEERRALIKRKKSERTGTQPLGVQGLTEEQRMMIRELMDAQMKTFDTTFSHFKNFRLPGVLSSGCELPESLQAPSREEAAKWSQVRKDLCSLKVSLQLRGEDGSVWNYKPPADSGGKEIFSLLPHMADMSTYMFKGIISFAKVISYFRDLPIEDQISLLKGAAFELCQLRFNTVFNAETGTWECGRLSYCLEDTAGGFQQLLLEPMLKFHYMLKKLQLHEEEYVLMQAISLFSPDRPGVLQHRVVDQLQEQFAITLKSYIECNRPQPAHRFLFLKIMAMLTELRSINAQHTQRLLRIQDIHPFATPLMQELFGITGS

Test [13] concerns the target Cytochrome P450 2D6 (Homo sapiens) (UniProt P10635). Description: Cytochrome P450 Family 2 Subfamily D Member 6 (CYP2D6) small molecule antagonists: luciferase reporter qHTS assay (AID 1671196). Further: series mostly up to about 120 µM; nearly all actives have a fitted effect of over 50% in size. The essentials: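 Read-out is luminescence from luciferin formed by CYP2D6 turnover of a proluciferin substrate, recorded as relative luminescence units. Reactions ran 1 h at room temperature after NADPH regeneration solution was added.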
On the technique in general: Reporter assays use an easily measured gene product as a stand-in for the process of interest.

Test [14] has as its target Cytochrome P450 2C19 (Homo sapiens) (UniProt P33261). Briefly: Cytochrome P450 Family 2 Subfamily C Member 19 (CYP2C19) small molecule antagonists: luciferase reporter qHTS assay (AID 1671197). Further: nearly all actives have a fitted effect of over 65% in size. Further: potency means the concentration at half of the fitted maximal effect. The essentials:
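Quantitative high-throughput screen of the Tox21 library using CYP2C19 with proluciferin substrate. Reaction: NADPH regeneration, 37C, 1 h, after 10 min compound preincubation at room temperature. Readout: luminescence.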

Test [15] concerns the target Thyrotropin-releasing hormone receptor (Homo sapiens) (UniProt P34981). Briefly: qHTS assay to identify small molecule antagonists of the thyrotropin-releasing hormone receptor (TRHR) signaling pathway (AID 1346877; active means well fitted inhibition curve with a large enough effect in the repeat runs, not every such curve was filed as active; further: series mostly up to about 51 µM). The essentials:
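Intracellular calcium fluorescence, read kinetically every second over 3 min, reports TRH-evoked signalling in HEK293 cells carrying TRHR. Test compounds were added 5 min ahead of a 1 nM TRH challenge.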

The target is the same in test [16]. Description: qHTS assay to identify small molecule agonists of the thyrotropin-releasing hormone receptor (TRHR) signaling pathway (AID 1346891; calls by dose curve; further: series mostly up to about 58 µM). The essentials:
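HEK293 cells expressing TRHR plated 18 h at 37 C/5% CO2, calcium dye-loaded 2 h at 37 C, then compound added (agonist mode); kinetic calcium fluorescence read 3 min at 1 s intervals; 15 concentrations in triplicate.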

The nature of test [17]: Caspase-3/7 induction in CHO-K1 cells by small molecules, qHTS assay (AID 1346980). Further: nearly all actives have a fitted effect of over 15% in size. The essentials:
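Luminescent Caspase-Glo 3/7 read (30min, room temperature) quantified apoptosis induction. Cells were wild-type CHO-K1, treated with compound for 17hr at 37 C and 5% CO2.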

Test [18] deals with Nuclear receptor subfamily 1 group I member 2 (Rattus norvegicus) (UniProt Q9R1A7). Description: Rat pregnane X receptor (rPXR) activation by small molecules, qHTS assay (AID 1346983). Further: nearly all actives have a fitted effect of over 20% in size. The note with it: rPXR luciferase reporter cells, One-Glo luminescence, 24 h; max activation: stronger effect = higher value. A digest of the protocol: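 Luminescent readout (One-Glo luciferase, 30 min room temperature) followed 24 hr compound treatment at 37 C of rPXR cells plated 2,000 per well and preincubated 5hr; qHTS format with compounds delivered in DMSO.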
Sequence of Nuclear receptor subfamily 1 group I member 2 (Rattus norvegicus) (Q9R1A7 whole entry, looked up): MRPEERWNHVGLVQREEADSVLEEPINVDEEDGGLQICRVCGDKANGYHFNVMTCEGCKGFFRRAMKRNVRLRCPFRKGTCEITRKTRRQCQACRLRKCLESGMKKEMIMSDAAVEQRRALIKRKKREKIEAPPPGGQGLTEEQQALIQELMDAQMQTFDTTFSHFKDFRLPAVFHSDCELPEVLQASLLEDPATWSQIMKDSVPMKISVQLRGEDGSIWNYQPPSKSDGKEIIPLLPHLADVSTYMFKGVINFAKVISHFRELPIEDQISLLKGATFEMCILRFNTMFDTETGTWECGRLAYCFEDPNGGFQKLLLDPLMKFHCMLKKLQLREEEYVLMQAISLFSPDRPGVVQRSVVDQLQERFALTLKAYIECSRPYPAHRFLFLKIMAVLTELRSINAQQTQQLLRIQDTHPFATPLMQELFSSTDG
On the % scale 0 is the no-effect control and ±100 the full control effect.

Sequence of Cytochrome P450 2D6 (Homo sapiens) (P10635 whole entry, looked up): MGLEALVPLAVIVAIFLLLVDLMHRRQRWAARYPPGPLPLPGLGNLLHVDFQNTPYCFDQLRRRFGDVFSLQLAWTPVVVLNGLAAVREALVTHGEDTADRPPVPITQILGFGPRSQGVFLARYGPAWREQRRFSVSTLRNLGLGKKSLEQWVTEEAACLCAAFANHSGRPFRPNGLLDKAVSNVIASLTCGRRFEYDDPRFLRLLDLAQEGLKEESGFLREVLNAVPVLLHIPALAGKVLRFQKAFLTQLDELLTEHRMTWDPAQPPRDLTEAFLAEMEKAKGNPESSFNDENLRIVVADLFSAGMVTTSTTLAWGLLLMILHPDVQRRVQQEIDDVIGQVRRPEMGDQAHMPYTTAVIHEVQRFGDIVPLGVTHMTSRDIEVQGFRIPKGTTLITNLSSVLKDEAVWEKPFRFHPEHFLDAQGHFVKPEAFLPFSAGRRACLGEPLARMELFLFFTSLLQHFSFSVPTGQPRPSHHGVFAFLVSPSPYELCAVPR
Sequence of Cytochrome P450 2C19 (Homo sapiens) (P33261 whole entry, looked up): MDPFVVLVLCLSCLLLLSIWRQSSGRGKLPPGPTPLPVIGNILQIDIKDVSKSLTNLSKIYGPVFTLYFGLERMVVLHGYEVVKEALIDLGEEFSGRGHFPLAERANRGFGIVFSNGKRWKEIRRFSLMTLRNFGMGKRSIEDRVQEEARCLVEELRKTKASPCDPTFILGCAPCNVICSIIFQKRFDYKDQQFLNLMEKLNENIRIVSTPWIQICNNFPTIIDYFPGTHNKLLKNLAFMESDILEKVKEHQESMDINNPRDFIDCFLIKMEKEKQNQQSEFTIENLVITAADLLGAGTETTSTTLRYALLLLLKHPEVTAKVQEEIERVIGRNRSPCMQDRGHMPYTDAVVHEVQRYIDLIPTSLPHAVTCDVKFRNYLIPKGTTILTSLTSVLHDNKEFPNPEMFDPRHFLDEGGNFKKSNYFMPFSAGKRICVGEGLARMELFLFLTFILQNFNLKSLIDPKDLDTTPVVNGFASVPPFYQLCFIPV
Sequence of Thyrotropin-releasing hormone receptor (Homo sapiens) (P34981 whole entry, looked up): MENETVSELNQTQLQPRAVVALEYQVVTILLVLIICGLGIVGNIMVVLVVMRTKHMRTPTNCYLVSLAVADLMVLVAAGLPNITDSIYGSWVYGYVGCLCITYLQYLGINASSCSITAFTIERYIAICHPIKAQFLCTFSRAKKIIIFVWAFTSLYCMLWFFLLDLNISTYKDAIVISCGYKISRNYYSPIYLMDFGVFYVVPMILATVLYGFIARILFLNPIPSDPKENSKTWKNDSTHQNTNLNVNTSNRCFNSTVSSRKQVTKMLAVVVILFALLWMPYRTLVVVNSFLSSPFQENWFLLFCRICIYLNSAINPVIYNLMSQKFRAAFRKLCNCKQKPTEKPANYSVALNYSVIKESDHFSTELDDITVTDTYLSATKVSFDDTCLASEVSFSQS

`C=C(C)C(=O)OCC(C)O` (stereo not given): the Potency result in test [1], in [2], in test [3], in test [4], in test [5] and in [6] was “inactive” in each case. Also, the Potency entry in test [8], in test [9], in [10], in [11], in test [12] and in test [13] was “inactive” each time. In addition, the Potency result in [14] was “inactive”. Further, the molecule was classed as inactive in test [7].
Consider `CC(C)NCC(O)c1ccc(O)c(O)c1` (stereo not given), for which the Potency entry in test [1], in [2], in [3], in test [4], in [5] and in test [6] was “inactive” in each case. The Potency result in test [15], in test [16], in test [8], in [10], in test [17] and in test [11] was “inactive” in each case. Also, the outcome in [7] was inactive.
Turning to `Cc1ncc([N+](=O)[O-])n1C`, the Potency result in test [1], in test [2], in test [3], in test [4], in test [5] and in test [6] was “inactive” in each case. Further, the Potency result in test [15], in test [16], in test [8], in test [10], in test [17] and in [11] was “inactive” throughout. The Potency result in [12], in test [13] and in test [14] was “inactive” throughout. Further, the molecule was called inactive in [7].
In the case of `Cc1ncc([N+](=O)[O-])n1CCO`, the Potency result in [1], in [2], in test [3], in [4], in test [5] and in [6] was “inactive” throughout. In addition, the Potency result in test [15], in test [16], in [8], in test [9], in [10] and in test [11] was “inactive” in each case. Moreover, the Potency entry in test [12], in test [13] and in test [14] was “inactive” each time. Moreover, the result in test [7] was inactive.
For the molecule `CN(C)CCOC(c1ccccc1)c1ccccc1`, the Potency entry in test [1], in test [2], in [3], in test [4], in test [5] and in test [6] was “inactive” throughout. The Potency result in [15], in test [16], in test [8], in [10], in [17] and in test [11] was “inactive” throughout. The molecule was called inactive in [7]. Also, the Potency in [12] was 54.8 µM (active) and inactive.
As to `O=C1NS(=O)(=O)c2ccccc21`, the Potency entry in test [1], in [2], in test [3], in test [4], in [5] and in test [6] was “inactive” each time. In addition, the Potency entry in [15], in test [16], in test [8], in test [9], in test [10] and in test [17] was “inactive” each time. Further, in [11], the Potency result was “inactive”. Besides, the call in test [7] was inactive. For the same molecule, in [18], the max activation was -1.81% (inactive).
`COc1cccc(O)c1O`: the Potency entry in test [1], in test [2], in test [3], in test [4], in [5] and in [6] was “inactive” throughout. Further, the Potency result in [15] and in test [16] was “inactive” throughout. In addition, the molecule was called inactive in [7]. For the same molecule, the Potency in test [10] is 63.5 µM (active); in test [12], 25.3 µM (active); in test [14] it was 58.6 µM (active).
